The target in test [1] is Parathyroid hormone/parathyroid hormone-related peptide receptor (Homo sapiens) (UniProt Q03431). Nature of the test: qHTS for PTHR1 Agonists: Optimization Screen against the NCGC LOPAC library (AID 1347079).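 Also: GloSensor cAMP luminescence in HEK-293 GP2 cells expressing human PTHR1 with IBMX.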 An outline of the steps:
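HEK-293 GP2 cells, PTHR1 + GloSensor cAMP; 3000 cells/well, o/n. Luciferin + IBMX 0.5mM each (stock), 1 hr 37C. Cpd titration, 1 hr 37C. Lum after 15 min RT. Ctrl M-PTH(1-15) top 10uM.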
A general note: qHTS replaces the single test concentration by a dilution series.

Test [2] in a line: qHTS of pediatric cancer cell lines to identify multiple opportunities for drug repurposing: Primary screen for TC32 cells (AID 1347089). Also: nearly all actives have a fitted effect of over 60% in size. Also: potency is read from the fitted curve at half-maximal effect. Put shortly: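 In the primary qHTS, MIPE compounds were tested at 11 concentrations (0.78 nM to 46 µM) and NPC compounds at 8 (0.59 nM to 46 µM) on TC32 cells for 48 h. CellTiter-Glo luminescence gave viability.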
The nature of test [3]: qHTS of pediatric cancer cell lines to identify multiple opportunities for drug repurposing: Primary screen for DAOY cells (AID 1347090). Also: series mostly up to about 46 µM; nearly all actives have a fitted effect of over 55% in size. Put shortly: (§1)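 Cell viability, CellTiter-Glo luminescence; 500-1,000 cells/well, 8- or 11-point titration, 48 h compound exposure at 37 degrees C, 5% CO2. Controls: DMSO neutral, bortezomib 2.3 µM final as positive.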
Test [4] can be described thus: qHTS of pediatric cancer cell lines to identify multiple opportunities for drug repurposing: Primary screen for SK-N-MC cells (AID 1347093). Also: potency is read from the fitted curve at half-maximal effect. Put shortly:
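Metabolically active cells were quantified by ATP-dependent luminescence (CellTiter-Glo, 15 min at room temperature) following 48 h treatment. Cells had been plated at 500-1,000 per well and settled for 5 h beforehand.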

The nature of test [5]: qHTS of pediatric cancer cell lines to identify multiple opportunities for drug repurposing: Primary screen for NB-EBc1 cells (AID 1347095). Put shortly:
(§2)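 Primary screen of approved and investigational compounds on cells in growth media at 37 degrees C, 5% CO2. MIPE set at 11-point and NPC set at 8-point dilutions; viability scored by ATP-based luminescence at 48 hours.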

Test [6] is described as follows: qHTS of pediatric cancer cell lines to identify multiple opportunities for drug repurposing: Primary screen for U-2 OS cells (AID 1347096). Also: nearly all actives have a fitted effect of over 50% in size. Put shortly: (§3)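 Cells (500-1,000/well) rested 5 h, then received compounds for 48 h; metabolically active cells were measured by CellTiter-Glo luminescence. Final concentrations spanned up to 46 µM (MIPE, 11-point) or 0.59 nM-46 µM (NPC, 8-point) in primary screens, 11-point in follow-ups.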

The nature of test [7]: qHTS of pediatric cancer cell lines to identify multiple opportunities for drug repurposing: Primary screen for Saos-2 cells (AID 1347097). Also: nearly all actives have a fitted effect of over 40% in size. Also: potency is read from the fitted curve at half-maximal effect. Put shortly: as §2
Test [8] in a line: qHTS of pediatric cancer cell lines to identify multiple opportunities for drug repurposing: Primary screen for SK-N-SH cells (AID 1347098). Also: nearly all actives have a fitted effect of over 65% in size. Also: potency is read from the fitted curve at half-maximal effect. An outline of the steps: as §3
A short description of test [9]: qHTS of pediatric cancer cell lines to identify multiple opportunities for drug repurposing: Primary screen for NB1643 cells (AID 1347099). Also: nearly all actives have a fitted effect of over 50% in size. An outline of the steps: as §2
Test [10] is described as follows: qHTS of pediatric cancer cell lines to identify multiple opportunities for drug repurposing: Primary screen for LAN-5 cells (AID 1347100). Also: potency is read from the fitted curve at half-maximal effect. Put shortly:
as §3

Test [11] in a line: qHTS of pediatric cancer cell lines to identify multiple opportunities for drug repurposing: Primary screen for BT-12 cells (AID 1347101). Also: nearly all actives have a fitted effect of over 25% in size. An outline of the steps: as §3
Test [12] is described as follows: qHTS of pediatric cancer cell lines to identify multiple opportunities for drug repurposing: Primary screen for Rh18 cells (AID 1347102). Also: nearly all actives have a fitted effect of over 65% in size. An outline of the steps:
as §3

Test [13] can be described thus: qHTS of pediatric cancer cell lines to identify multiple opportunities for drug repurposing: Primary screen for OHS-50 cells (AID 1347103). Also: nearly all actives have a fitted effect of over 40% in size. Also: potency is read from the fitted curve at half-maximal effect. Put shortly:
as §3

The nature of test [14]: qHTS of pediatric cancer cell lines to identify multiple opportunities for drug repurposing: Primary screen for RD cells (AID 1347104). Also: nearly all actives have a fitted effect of over 55% in size. An outline of the steps:
as §2

The nature of test [15]: qHTS of pediatric cancer cell lines to identify multiple opportunities for drug repurposing: Primary screen for MG 63 (6-TG R) cells (AID 1347105). Also: nearly all actives have a fitted effect of over 50% in size. Put shortly:
as §2

Test [16] in a line: qHTS of pediatric cancer cell lines to identify multiple opportunities for drug repurposing: Primary screen for SJ-GBM2 cells (AID 1347091). An outline of the steps:
as §1

The nature of test [17]: qHTS of pediatric cancer cell lines to identify multiple opportunities for drug repurposing: Primary screen for A673 cells (AID 1347092). Also: nearly all actives have a fitted effect of over 45% in size. Also: potency is read from the fitted curve at half-maximal effect. Put shortly: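 48 h compound exposure, A673, 500-1,000 cells/well, 37 degrees C/5% CO2. MIPE: 11-point, 0.78 nM-46 µM; NPC: 8-point, 0.59 nM-46 µM (final). Readout CellTiter-Glo luminescence after 15 min RT.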
The nature of test [18]: qHTS of pediatric cancer cell lines to identify multiple opportunities for drug repurposing: Primary screen for BT-37 cells (AID 1347094). Also: potency is read from the fitted curve at half-maximal effect. Put shortly:
as §2

Records with an inconclusive call do not appear. The source made the active and inactive calls. Calls follow the shape of the dose curve; as a rule, active = well fitted curve in the direction sought with a large enough effect; inconclusive = small, poorly fitted or top-dose-only effect, or another doubt; inactive = no such curve, though single readings can be large; an effect the other way counts as inactive or inconclusive.

Sequence of Parathyroid hormone/parathyroid hormone-related peptide receptor (Homo sapiens) (Q03431 whole entry, looked up): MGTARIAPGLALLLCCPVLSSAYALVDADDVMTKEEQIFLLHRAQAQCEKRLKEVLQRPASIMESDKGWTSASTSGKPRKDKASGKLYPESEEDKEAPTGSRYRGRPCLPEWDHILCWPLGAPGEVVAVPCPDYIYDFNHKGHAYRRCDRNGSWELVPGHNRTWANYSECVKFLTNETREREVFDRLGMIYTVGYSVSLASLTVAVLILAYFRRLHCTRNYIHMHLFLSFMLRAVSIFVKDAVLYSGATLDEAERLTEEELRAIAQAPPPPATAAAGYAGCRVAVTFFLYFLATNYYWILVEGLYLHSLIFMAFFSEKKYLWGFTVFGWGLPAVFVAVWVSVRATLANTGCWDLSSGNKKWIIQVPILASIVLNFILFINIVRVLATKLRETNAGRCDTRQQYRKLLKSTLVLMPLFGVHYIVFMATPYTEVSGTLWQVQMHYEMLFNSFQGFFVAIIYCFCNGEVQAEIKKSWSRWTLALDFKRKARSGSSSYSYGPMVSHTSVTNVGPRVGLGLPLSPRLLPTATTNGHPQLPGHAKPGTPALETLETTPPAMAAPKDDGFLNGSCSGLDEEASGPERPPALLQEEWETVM

For the molecule `COc1cc2nc(N3CCN(C(=O)C4CCCO4)CC3)nc(N)c2cc1OC` (centres undefined), the result in test [1] was inactive. Besides, the Potency entry in [2], in [3], in test [4], in test [5], in test [6] and in test [7] was “inactive” in each case. Also, the Potency entry in test [8], in test [9], in test [10], in test [11], in [12] and in test [13] was “inactive” each time. The Potency entry in test [14] and in test [15] was “inactive” in each case.

Consider `CCC(C)(Oc1ccc(C2(c3ccc(OC(C)(CC)C(=O)O)cc3)CCCCC2)cc1)C(=O)O` (centres undefined), for which the Potency entry in [2], in test [3], in test [16], in [17], in test [4] and in test [18] was “inactive” in each case. The Potency result in test [5], in test [6], in [8], in test [9], in [10] and in test [11] was “inactive” each time. For the same molecule, the Potency entry in [12], in [13], in test [14] and in [15] was “inactive” in each case.

As to `CC(=O)O[C@H]1C(=O)[C@@]2(C)C([C@H](OC(=O)c3ccccc3)[C@]3(O)C[C@H](OC(=O)[C@H](O)[C@@H](NC(=O)c4ccccc4)c4ccccc4)C(C)=C1C3(C)C)[C@]1(OC(C)=O)CO[C@@H]1C[C@@H]2O` (some centres undefined), the molecule was classed as inactive in [1]. The Potency in test [2] is 0.0017 µM (active); in test [4] it was 0.001 µM (active); in test [10], 0.001 µM (active); in test [13] it was 0.001 µM (active). The Potency entry in [6] and in [8] was “inactive” throughout.

With `C[Se]CCC(N)C(=O)O` (centres undefined), the Potency result in test [2], in test [3], in test [16], in [17], in test [18] and in test [5] was “inactive” each time. Besides, the Potency result in test [7], in test [10], in test [11], in [12], in [13] and in [14] was “inactive” throughout. The Potency in test [4] is 54 µM (active).

Regarding `Cc1ncc([N+](=O)[O-])n1CC(C)O` (centres undefined), the Potency entry in [2], in [3], in test [16], in test [17], in [4] and in [18] was “inactive” each time. The Potency entry in test [5], in [6], in test [7], in test [8], in [9] and in test [10] was “inactive” in each case. The Potency result in test [11], in [12], in [13] and in test [14] was “inactive” each time.

Turning to `CCC1=C(C)CN(C(=O)NCCc2ccc(S(=O)(=O)NC(=O)NC3CCC(C)CC3)cc2)C1=O` (centres undefined), the Potency entry in [2], in test [3], in test [16], in [17], in test [4] and in [18] was “inactive” each time. Further, the Potency result in test [5], in [6], in [7], in test [8], in test [9] and in test [10] was “inactive” each time. In addition, the Potency result in [11], in test [12], in [14] and in test [15] was “inactive” throughout.

On to `Cc1cc2c(s1)Nc1ccccc1N=C2N1CCN(C)CC1`, for which the Potency entry in test [2], in test [3], in test [16], in [17], in test [4] and in [18] was “inactive” throughout. The Potency result in test [5], in test [6], in [7], in [9], in [10] and in [11] was “inactive” in each case. Moreover, the Potency result in test [12], in [13], in [14] and in test [15] was “inactive” in each case.

On to `CN(C)CCc1c[nH]c2ccc(Cn3cncn3)cc12`, for which the Potency entry in test [2], in test [3], in [16], in test [17], in test [4] and in test [8] was “inactive” throughout. The Potency entry in test [9], in [10], in test [12] and in [14] was “inactive” each time. For the same molecule, the Potency was 19.3 µM (active) in test [18] and 11.8 µM (active) in test [7].

For the molecule `Cc1nccn1CC1CCc2c(c3ccccc3n2C)C1=O` (centres undefined), the Potency result in test [2], in test [3], in test [16], in test [17], in test [4] and in test [18] was “inactive” in each case. For the same molecule, the Potency entry in [5], in [8], in test [10], in [11], in [12] and in test [14] was “inactive” each time. In test [15], the Potency entry is “inactive”.

With `Nc1ncn([C@H]2C[C@H](O)[C@@H](CO)O2)c(=O)n1`, the Potency entry in test [2], in test [3], in test [16], in test [17], in [4] and in test [18] was “inactive” throughout. Moreover, the Potency entry in test [5], in test [6], in [7], in [8], in [9] and in test [10] was “inactive” throughout. Also, the Potency result in test [11], in test [12], in [13] and in test [15] was “inactive” in each case.

Take `CCOC(=O)c1c(C)n(C)c2ccc(O)cc12`: the Potency result in test [2], in test [3], in [16], in [17], in [4] and in test [18] was “inactive” each time. Besides, the Potency entry in test [5], in test [6], in test [7], in test [9], in test [10] and in test [11] was “inactive” in each case. The Potency result in test [12], in [14] and in test [15] was “inactive” throughout.

In the case of `OC(CN1CCN(c2cccc(Cl)c2)CC1)C(c1ccccc1)c1ccccc1` (centres undefined), the molecule was called inactive in test [1]. In addition, the Potency result in test [2] and in [12] was “inactive” each time. Besides, the Potency in [17] was 18.7 µM (active); in test [4], 10.5 µM (active); in [7], 18.7 µM (active); in [8], 15.2 µM (active); in [13], 24.3 µM (active).

Regarding `COc1c(O)cc2c(c1O)[C@@H]1O[C@H](CO)[C@@H](O)[C@H](O)[C@H]1OC2=O`, the Potency entry in [2], in test [3], in test [16], in [17], in [4] and in test [18] was “inactive” each time. Also, the Potency entry in test [5], in [8], in test [9], in test [10], in [11] and in test [12] was “inactive” throughout. In addition, the Potency entry in [13], in [14] and in test [15] was “inactive” throughout.

For the molecule `CC1Cc2ccccc2N1NC(=O)c1ccc(Cl)c(S(N)(=O)=O)c1` (centres undefined), the Potency entry in test [2], in [3], in test [16], in test [17], in [4] and in [18] was “inactive” each time. In addition, the Potency entry in test [5], in test [6], in [7], in test [9], in [10] and in test [11] was “inactive” throughout. In addition, the Potency entry in [12], in [13], in test [14] and in test [15] was “inactive” each time.

For the origin of these results see PubChem BioAssay (NCATS).
